RE007 growth inh: less growth of the S. pombe RE007 Vpr strain. S. pombe RE007 Vpr strain, BacTiter-Glo ATP luminescence, 24 h. AID 651644. Potency, µM (top dose mostly 92.2 µM), for inactives: at the highest dose activity change, negative = less growth, most hits filed as inhibitors. 0.21% of 360,000 active; active = well fitted falling curve with a large enough effect; inconclusive = small, poorly fitted or top-dose-only effect; inactive = no such curve, though single readings can be large or run the other way; also: nearly all actives have a fitted effect of over 50% in size
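Fission yeast RE007 carrying one integrated HIV-1 vpr copy, seeded at OD 0.01 in PMG+AL medium with 23 nL pinned compound. Grown 24 h at 30 degrees; viability read by BacTiter-Glo luminescence after 5 min.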
Sm TGR inh: S. mansoni TGR enzyme inhibition. purified TGR, DTNB reduction, TNB absorbance 405 nm. AID 485364. 3% of 360,000 active. Q962Y6. Potency, µM (doses to about 114 µM), without a hit: top-dose activity change, negative = inhibition, actives largely listed as inhibitors; also: nearly all actives have a fitted effect of over 60% in size
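Kinetic colorimetric format: TGR-catalysed, NADPH-driven DTNB reduction monitored via TNB absorbance. Enzyme dispensed at 20 nM; compound exposure 15 min at room temperature before reaction start.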
AmpC inh no detg: blocks E. coli AmpC beta-lactamase in detergent-free assay; P00811; AmpC nitrocefin hydrolysis, absorbance 480 nm, 0.0001% Triton; Potency, µM (doses to about 57.1 µM), for inactives: at the highest dose activity change, negative = inhibition, usual class: inhibitors; 0.52% of 330,000 active;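 also: plate controls were no compound for no effect and no enzyme for full effect; nearly all actives have a fitted effect of over 20% in size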
Target sequence (P00811 whole entry, looked up): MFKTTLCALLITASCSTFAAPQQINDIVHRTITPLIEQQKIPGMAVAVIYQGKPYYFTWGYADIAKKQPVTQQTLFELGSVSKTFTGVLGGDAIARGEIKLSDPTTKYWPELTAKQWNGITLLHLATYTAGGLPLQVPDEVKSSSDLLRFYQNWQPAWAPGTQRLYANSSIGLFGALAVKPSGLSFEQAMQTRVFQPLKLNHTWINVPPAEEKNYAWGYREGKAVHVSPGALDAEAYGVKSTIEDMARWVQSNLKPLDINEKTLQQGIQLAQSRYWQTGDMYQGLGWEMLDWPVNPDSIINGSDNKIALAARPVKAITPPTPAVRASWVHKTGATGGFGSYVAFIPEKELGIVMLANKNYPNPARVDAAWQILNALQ
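AmpC (5.3 nM in the dispensed reagent) in 20 mM phosphate pH 7.0 with 0.01% (detergent screen) or 0.0001% Triton X-100 was preincubated with compounds for 15 min at room temperature. Nitrocefin was then added from an 800 uM solution, and hydrolysis was followed at 480 nm.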
AmpC inh detg: inhibitors of E. coli AmpC beta-lactamase with detergent; P00811; Potency, µM (highest dose often 114 µM), without a hit: top-dose activity change, negative = inhibition, usual class: inhibitors; 0.041% of 370,000 active; AmpC hydrolysis of nitrocefin, absorbance 480 nm, 0.01% Triton;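 also: 0% = no-compound wells and -100% = no-enzyme wells; nearly all actives have a fitted effect of over 25% in size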
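20 mM phosphate pH 7.0 + 0.01% (detergent screen) or 0.0001% Triton X-100; 5.3 nM AmpC reagent; cpd preinc 15 min RT; nitrocefin (800 uM stock) to start; A480 q20 s × 4 min; Activity was normalised to no-enzyme and no-compound control wells.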
FBPA Giardia inh: Giardia lamblia aldolase inhibition | A8B2U2 | purified Giardia FBPA | Potency, µM (top dose mostly 59.6 µM), inactives show at the highest dose activity, negative = inhibition, usual class: inhibitors | 0.71% of 290,000 active; also: nearly all actives have a fitted effect of over 55% in size
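40 nM FBPA preincubated 10 min at RT with compound (up to 57.5 uM final), then substrate plus GAPDH/TPI/NAD/arsenate coupling and diaphorase/resazurin added. Fluorescence read after 20 min at RT, 525/598 nm.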
The depositor's hits bear a star; u = inconclusive; x = not tested or not shown; [ ] = dose if it differs, or a comment. An excerpt weighted towards active compounds, which were near 3.4% of everything screened. Unless noted, calls follow the shape of the dose curve; as a rule, active = well fitted curve in the direction sought with a large enough effect; inconclusive = small, poorly fitted or top-dose-only effect, or another doubt; inactive = no such curve, though single readings can be large; an effect the other way counts as inactive or inconclusive. Unless noted, % is scaled to controls: 0 for no effect and ±100 for the full control effect; potency is read from the fitted curve at half-maximal effect.

SMILES | RE007 growth inh | Sm TGR inh | AmpC inh no detg | AmpC inh detg | FBPA Giardia inh
O=C(c1nc2ccc(Cl)cn2c1CN1CCCC1)N1CCc2ccccc2C1 | -4% | 40µM* | 20% | -5% | -13%
O=C(NC(=S)N1CCN(c2ccc(F)cc2)CC1)c1cccs1 | -30% | -2% | -9% | 1% | -1%
COc1ccc(N2C(=O)CC(N3CCN(c4nc5ccccc5s4)CC3)C2=O)cc1 (centres undefined) | u | 20µM* | 195% | -8% | -1%
COc1ccc(C2=Nc3ccccc3N(C(=O)c3ccc(C)cc3)C2C(=O)NCc2ccccc2)cc1 (centres undefined) | 9% | x | x | x | x
CCO[C@@H]1OC(C(=O)NCc2ccccc2)=C[C@H](C2CCCCC2)[C@H]1CCCO | -4% | 8% | 125% | 3% | -15%
CCOC(=O)c1c(C)[nH]c2cc(Br)c(O)cc12 | 4% | 0%[11.4 µM] | -37% | u | -14%
COc1ccc(C(=O)C2CCCN(Cc3c(C)[nH]c4ccccc34)C2)c(OC)c1 (centres undefined) | x | 35µM* | 18% | -7% | -5%
Oc1ccccc1C1=Nc2ncnn2C(c2ccc(F)cc2)C1 (centres undefined) | -8% | 14µM* | -32% | 0% | 7%
CCCN1C(=O)/C(=C/c2ccc(N3CCOCC3)cc2)NC1=S | 3% | 5% | -11% | -2% | -9%
CCCCCc1nnc(NS(C)(=O)=O)s1 | 4% | 3% | -2% | 0% | -1%
O=C(Nn1c(C2CCCCC2)nc2ccccc2c1=O)c1ccc([N+](=O)[O-])cc1Cl | -5% | 2% | 14µM* | -10% | 5%
NS(=O)(=O)c1ccc(-c2ccc(C=C3C(=O)c4ccccc4C3=O)o2)cc1 | -7% | -18% | -10% | u | -7%
COc1ccc(CC(NC(C)=O)C(=O)NC2CCN(c3nnnn3-c3ccccc3)CC2)cc1 (centres undefined) | 10% | 0% | 55% | -9% | 0%
Cc1ccc(-n2c(C)c([N+](=O)[O-])c3ccc(O)cc32)cc1 | x | 8.9µM* | 1% | 2% | -18%
CNS(=O)(=O)c1ccc2c(c1)NC(=O)C1CCCN21 (centres undefined) | 3% | u | -44% | u | 3%
O=C(CCNC(=O)c1ccccc1Cl)NNC(=O)c1ccccc1O | 11% | 12% | -15% | -1% | x
CN(C)c1ncc(C2=C(Cl)C(=O)C(N3CCCC3)=C(Cl)C2=O)s1 | -9% | x | x | x | x
O=C(COC(=O)c1ccc(-c2ccc([N+](=O)[O-])cc2)o1)NC(=O)NC1CCCCC1 | x | 40µM* | -22% | 1% | -6%
COC(=O)/C(=C/c1ccco1)NC(=O)c1ccco1 | -1% | 40µM* | 0% | -4% | -4%
O=C1C=CC(=O)N1c1ccc(OC(F)F)cc1 | 2.8µM* | 0.35µM* | -40% | u | -5%
CN(c1ccccc1)S(=O)(=O)c1ccc(NC(=O)c2nc(S(C)(=O)=O)ncc2Cl)cc1 | 12% | 1.3µM* | -10% | 2% | x
O=C(CSc1oc(-c2ccco2)nc1S(=O)(=O)c1ccccc1)NCC1CCCO1 (centres undefined) | -14% | 16µM* | -11% | -4% | -2%
CN(C)c1ccc(/C=N/NC(=O)CNC(=O)/C=C/c2ccco2)cc1 | 6% | u | -32% | 3% | 12%
CCOc1ccc(CCN2C(=O)C(=O)N([C@@H](CC(C)C)CN3CCC[C@H]3CN3C(=O)C(=O)NC[C@@H]3Cc3ccc(O)cc3)C[C@@H]2CC(C)C)cc1 | -2% | x | x | x | x
Clc1nc(CN2CCOCC2)nc2sc3c(c12)CCC3 | -13% | -34% | -2% | 2% | 0%
Cc1ccc(C(=O)O/N=C(\N)c2ccccn2)c(C)c1 | 35µM* | 5% | -2% | 2% | x
N#Cc1c(NC(=O)c2cnn3cccnc23)sc2c1CCCC2 | -11% | x | -17% | -2% | 1%

Screens as filed in PubChem BioAssay.
